Results filed as inconclusive are left out. A call without a number means that no potency is given here. The source made the active and inactive calls. Calls come from the whole dose curve; as a rule, active = well fitted curve in the direction sought with a large enough effect; inconclusive = small, poorly fitted or top-dose-only effect, or another doubt; inactive = no such curve, though single readings can be large; an effect the other way counts as inactive or inconclusive.

Test [1] in a line: qHTS of Trypanosoma Brucei Inhibitors: LOPAC Validation (AID 624147). In a few lines:
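Luminescent Kinase-Glo Plus end-point after 45 min room-temperature reaction of T. brucei pyruvate kinase started with 130 uM ADP (final). Buffer TEA 50 mM pH 7.2 with KCl, MgCl2, BSA, Tween-20; titration-based qHTS with fitted concentration-effect curves.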
Background: qHTS replaces the single test concentration by a dilution series.

Test [2] in a line: HTS Assay for Allosteric Antagonists of the Human D2 Dopamine Receptor: Hit Validation in HTRF (AID 624455).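 Note: stable D1 dopamine receptor cell line scored for blocking the D1 response.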 In short, it runs like this:
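First, antagonism was screened by calcium flux in a force-coupled, inducible Hek293 Trex D2 line challenged with EC80 dopamine. Hits then went into an HTRF assay in cells stably expressing D1, testing inhibition of the D1 response.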
(In general: Time-resolved FRET reads energy transfer from a long-lived donor to a nearby acceptor.)

`O=c1c(O)c(-c2ccc(O)cc2O)oc2cc(O)cc(O)c12`: the Potency entry in test [1] was “inactive”. In test [2], the result was inactive.
For the molecule `O=Nc1c(-c2c(O)[nH]c3cc(Br)ccc23)[nH]c2ccccc12`, in test [1], the Potency entry is “inactive”. Besides, in test [2], the molecule was classed as inactive.

The record behind these values is PubChem BioAssay (NCATS).
